A number with no mark means an inactive call.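 How the source made its calls, unless noted: active means viability at or below 27.92% in each of two runs, the all-compound median minus 4 SD; inconclusive means no clear call, values can overlap the other calls; inactive means the rest.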 Results filed as inconclusive are left out.
Assay: growth suppression of PTEN-deleted HCT116, pilot screen, cell-based, HCT116 clonal line, CellTiter-Glo (AID 824);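 further: 0% = 20 µM Hyamine control and 100% = vehicle cell control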
Conditions: 60 h, at 10 µM, stronger effect = lower value
In the case of `CCOC(=O)c1ccc(NS(=O)(=O)c2ccc3c(c2)oc(=O)n3C)cc1`, the viability is reported as 86.4%.
Compound `O=C(Nc1ccc2c(c1)OCCO2)NC1CCCCC1` has a viability of 85.5%.
With `O=C(CSc1nnnn1-c1ccccc1Cl)Nc1ccc2c(c1)OCCO2` the viability was 87.5%.
For `COc1ccc(-c2nc(CSCC(=O)NCc3ccc4c(c3)OCO4)c(C)o2)cc1OC`, the viability was 74.1%.
With `Cc1cnc(NC(=O)CSc2nnc(COc3c(C)cccc3C)o2)s1` the viability was 86.1%.
With `Cc1cccc(C2CC(c3ccccc3)Nc3nc(N)nn32)c1` (stereo not given) the viability was 88.2%.
With `CCc1ccccc1N1CC23C=CC(O2)C(C(=O)O)C3C1=O` (stereo not given) the viability was 102%.
`CCOC(=O)C1CCN(Cc2ccc(F)c(Br)c2)CC1` gave a viability of 91.9%.
`CCOc1ccccc1N1Cc2cc(C)c(C)cc2C1` gave a viability of 59.3%.
In the case of `CCN1CCN(C(CNC(=O)c2ccc3c(c2)OCO3)c2cccnc2)CC1` (stereo not given), the viability is reported as 96.2%.
`O=C(NCCSc1c[nH]c2ccccc12)c1ccco1` showed a viability of 91.6%.
`COCCNC(=O)CN(C)S(=O)(=O)c1ccc(Br)cc1` showed a viability of 98.4%.
For `COc1cc(C(=O)Nc2cccc(-c3nncn3C)c2)cc(OC)c1OC`, the viability was 104%.
In the case of `CN1CCN(Cc2nc3c(c(=O)n(C)c(=O)n3C)n2Cc2ccccc2Cl)CC1`, the viability is reported as 91.3%.
Work on `O=C(OCCN=C1NS(=O)(=O)c2ccccc21)C1CC(=O)N(c2ccc(Cl)cc2)C1` (stereo not given) yielded a viability of 101%.
For `COc1cccc2cc(C(=O)OC3CCN(C)CC3)c(=O)oc12`, the viability was 107%.
Work on `Cc1cccc(N2C(=O)CC(N3CCN(c4cccc(C(F)(F)F)c4)CC3)C2=O)c1` (stereo not given) yielded a viability of 97.8%.
`O=c1c2ccccc2nc2n1CCN2` gave a viability of 104%.
`CCOC(=O)C1=C(C)Nc2nnnn2C1c1ccc(OC)c(Br)c1` (stereo not given) showed a viability of 90.7%.
Work on `COc1ccc(-n2c(Cc3cccn3C)nnc2SCC(N)=O)cc1` yielded a viability of 94.4%.
`COc1ccccc1NC(=O)CSc1nnc(Cc2cccn2C)n1-c1ccc(F)cc1` showed a viability of 86.8%.
`CC(=O)Nc1cccc(Oc2nc(C)cc(C)c2C#N)c1` gave a viability of 102%.
Work on `COc1ccc(CNC(=O)c2ccc(CN3CCOCC3)cc2)cc1` yielded a viability of 105%.
For `Cc1cc(OCC(=O)NCCO)cc(C)c1Cl`, the viability was 99.6%.
For `COc1ccc(C)cc1S(=O)(=O)N1CCN(S(=O)(=O)c2cc(C)ccc2OC)CC1`, the viability was 90.9%.
Work on `CCCCC(NS(=O)(=O)c1ccc(OC)cc1)C(=O)O` (stereo not given) yielded a viability of 97.1%.
In the case of `CCOc1ccc(Cn2nnc(C(=O)Nc3ccc(OC)cc3OC)c2N)cc1`, the viability is reported as 82.8%.
`Cc1cc(C)c(NC(=O)CSc2nc3c(c(=O)n2C)SC(C)C3)c(C)c1` (stereo not given) showed a viability of 77.5%.
Compound `COc1ccccc1N1C(=O)CCC1(C#N)c1ccccc1` (stereo not given) has a viability of 99.7%.
For `CCOc1ccc(N(CC(=O)NC2CCCC(C)C2C)S(=O)(=O)c2c(C)noc2C)cc1` (stereo not given), the viability was 83.6%.
In the case of `CCN1C(=O)c2ccccc2S(=O)(=O)c2ccc(C(=O)NCc3cccnc3)cc21`, the viability is reported as 90.4%.
`Cc1ccc(C(=O)CC2(O)C(=O)N(C)c3ccc(Br)cc32)c(C)c1` (stereo not given) showed a viability of 74.7%.
`CCN1CCN(C(=O)c2cn(CC)c3ccc(S(=O)(=O)N(C)C)cc3c2=O)CC1` gave a viability of 93.7%.
For `COc1ccc(OC)c(NC(=O)CSc2nnc(Cc3cccn3C)n2-c2ccc(F)cc2)c1`, the viability was 92%.
With `CCOc1ccc(-c2nnc(SCC(=O)N3CCN(c4ccccc4)CC3)o2)cc1` the viability was 97.3%.
With `COCCCN(C)C1CCN(C(=O)Nc2ccc(F)cc2)CC1` the viability was 105%.
`COc1cccc(C2CC(=O)Nc3c2c(=O)n(C)c(=O)n3C)c1OC` (stereo not given) gave a viability of 95.9%.
In the case of `CCCC(=O)C1=C(N(C)c2ccccc2)CC(C)(C)C(C(=O)OC)C1=O` (stereo not given), the viability is reported as 92.9%.
Work on `CC(=O)N1c2c(cc(Br)cc2S(=O)(=O)NCC2COc3ccccc3O2)CC1C` (stereo not given) yielded a viability of 81%.
Work on `CCCCNC(=O)Cn1c(=O)n(C)c2ccccc21` yielded a viability of 101%.

Assay: inhibitors of the yeast RAM network, pilot screen, dse1pr::URA3 reporter, 5-FOA selection (AID 869;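 active means inhibition over a set limit, the all-compound mean plus 3 SD, in both replicate runs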;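 further: 0% = DMSO wells with no growth and 100% = 10 µM 1-NA-PP1 with full growth; RAM network block rescues cells from 5-FOA so hits raise OD615 growth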)
Conditions: S. cerevisiae dse1pr::URA3 5-FOA growth, OD615, 2 d; at 10 µM; stronger effect = higher value; strain carries analog-sensitive mutant Cbk1 kinase
In the case of `CCOC(=O)c1ccc(NS(=O)(=O)c2ccc3c(c2)oc(=O)n3C)cc1`, the inhibition is reported as 0.865%.
`O=C(Nc1ccc2c(c1)OCCO2)NC1CCCCC1` showed an inhibition of 1.55%.
For `O=C(CSc1nnnn1-c1ccccc1Cl)Nc1ccc2c(c1)OCCO2`, the inhibition was 2.22%.
With `COc1ccc(-c2nc(CSCC(=O)NCc3ccc4c(c3)OCO4)c(C)o2)cc1OC` the inhibition was 0.57%.
Compound `Cc1cnc(NC(=O)CSc2nnc(COc3c(C)cccc3C)o2)s1` has an inhibition of 1.23%.
Work on `Cc1cccc(C2CC(c3ccccc3)Nc3nc(N)nn32)c1` (stereo not given) yielded an inhibition of -0.64%.
Compound `CCc1ccccc1N1CC23C=CC(O2)C(C(=O)O)C3C1=O` (stereo not given) has an inhibition of 0.365%.
Work on `CCOC(=O)C1CCN(Cc2ccc(F)c(Br)c2)CC1` yielded an inhibition of 2.35%.
With `CCOc1ccccc1N1Cc2cc(C)c(C)cc2C1` the inhibition was 2.19%.
For `CCN1CCN(C(CNC(=O)c2ccc3c(c2)OCO3)c2cccnc2)CC1` (stereo not given), the inhibition was 1.35%.
Work on `O=C(NCCSc1c[nH]c2ccccc12)c1ccco1` yielded an inhibition of 1.83%.
Work on `COCCNC(=O)CN(C)S(=O)(=O)c1ccc(Br)cc1` yielded an inhibition of 0.87%.
In the case of `COc1cc(C(=O)Nc2cccc(-c3nncn3C)c2)cc(OC)c1OC`, the inhibition is reported as 0.045%.
For `CN1CCN(Cc2nc3c(c(=O)n(C)c(=O)n3C)n2Cc2ccccc2Cl)CC1`, the inhibition was 1.5%.
`O=C(OCCN=C1NS(=O)(=O)c2ccccc21)C1CC(=O)N(c2ccc(Cl)cc2)C1` (stereo not given) gave an inhibition of 0.695%.
For `COc1cccc2cc(C(=O)OC3CCN(C)CC3)c(=O)oc12`, the inhibition was -0.245%.
For `Cc1cccc(N2C(=O)CC(N3CCN(c4cccc(C(F)(F)F)c4)CC3)C2=O)c1` (stereo not given), the inhibition was 1.32%.
Work on `O=c1c2ccccc2nc2n1CCN2` yielded an inhibition of 1.84%.
With `CCOC(=O)C1=C(C)Nc2nnnn2C1c1ccc(OC)c(Br)c1` (stereo not given) the inhibition was 3.05%.
Work on `COc1ccc(-n2c(Cc3cccn3C)nnc2SCC(N)=O)cc1` yielded an inhibition of 1.42%.
`COc1ccccc1NC(=O)CSc1nnc(Cc2cccn2C)n1-c1ccc(F)cc1` gave an inhibition of 2.05%.
Compound `CC(=O)Nc1cccc(Oc2nc(C)cc(C)c2C#N)c1` has an inhibition of 1.34%.
`COc1ccc(CNC(=O)c2ccc(CN3CCOCC3)cc2)cc1` gave an inhibition of 1.33%.
In the case of `Cc1cc(OCC(=O)NCCO)cc(C)c1Cl`, the inhibition is reported as 1.37%.
Work on `COc1ccc(C)cc1S(=O)(=O)N1CCN(S(=O)(=O)c2cc(C)ccc2OC)CC1` yielded an inhibition of 2.31%.
`CCCCC(NS(=O)(=O)c1ccc(OC)cc1)C(=O)O` (stereo not given) gave an inhibition of 1.7%.
Compound `CCOc1ccc(Cn2nnc(C(=O)Nc3ccc(OC)cc3OC)c2N)cc1` has an inhibition of 3.14%.
In the case of `Cc1cc(C)c(NC(=O)CSc2nc3c(c(=O)n2C)SC(C)C3)c(C)c1` (stereo not given), the inhibition is reported as 1.58%.
For `COc1ccccc1N1C(=O)CCC1(C#N)c1ccccc1` (stereo not given), the inhibition was 1.52%.
For `CCOc1ccc(N(CC(=O)NC2CCCC(C)C2C)S(=O)(=O)c2c(C)noc2C)cc1` (stereo not given), the inhibition was 0.98%.
Work on `CCN1C(=O)c2ccccc2S(=O)(=O)c2ccc(C(=O)NCc3cccnc3)cc21` yielded an inhibition of 0.65%.
With `Cc1ccc(C(=O)CC2(O)C(=O)N(C)c3ccc(Br)cc32)c(C)c1` (stereo not given) the inhibition was 2.44%.
`CCN1CCN(C(=O)c2cn(CC)c3ccc(S(=O)(=O)N(C)C)cc3c2=O)CC1` gave an inhibition of 2.08%.
With `COc1ccc(OC)c(NC(=O)CSc2nnc(Cc3cccn3C)n2-c2ccc(F)cc2)c1` the inhibition was -0.57%.
`CCOc1ccc(-c2nnc(SCC(=O)N3CCN(c4ccccc4)CC3)o2)cc1` showed an inhibition of 2.71%.
For `COCCCN(C)C1CCN(C(=O)Nc2ccc(F)cc2)CC1`, the inhibition was 0.185%.
For `COc1cccc(C2CC(=O)Nc3c2c(=O)n(C)c(=O)n3C)c1OC` (stereo not given), the inhibition was 2.06%.
Work on `CCCC(=O)C1=C(N(C)c2ccccc2)CC(C)(C)C(C(=O)OC)C1=O` (stereo not given) yielded an inhibition of -0.705%.
In the case of `CC(=O)N1c2c(cc(Br)cc2S(=O)(=O)NCC2COc3ccccc3O2)CC1C` (stereo not given), the inhibition is reported as 0.495%.
`CCCCNC(=O)Cn1c(=O)n(C)c2ccccc21` showed an inhibition of 1.49%.

Source: PubChem BioAssay
